# The list is not random: actives were taken first. Their share in the collection is about 1.3%.
# CR mimetic SO: caloric restriction mimetics inhibiting age-related superoxide in yeast; 0.18% of 330,000 active; superoxide response (% of plate mean), % at 10 µM; S. cerevisiae aged cells, superoxide DHE fluorescence; hits give low values;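 active means superoxide response under a set limit, about three screen SD below normal, cut at about 65% in these data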;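 further: yeast aged for seven days with compound at 30 °C before DHE staining; 100% = average MFI of all compound-treated wells on the plate with controls excluded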
# MOR-DOR ag: agonists of human mu-delta opioid receptor heterodimerization | P35372+P41143 | cells, OPRM1-OPRD1 heterodimerization, luminescence | activation, % at 9.3 µM | 0.3% of 340,000 active; in the data active means activation above about 18%;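 further: 0% = vehicle-treated cells and 100% = reference agonist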
# Target sequence (P35372 whole entry, looked up): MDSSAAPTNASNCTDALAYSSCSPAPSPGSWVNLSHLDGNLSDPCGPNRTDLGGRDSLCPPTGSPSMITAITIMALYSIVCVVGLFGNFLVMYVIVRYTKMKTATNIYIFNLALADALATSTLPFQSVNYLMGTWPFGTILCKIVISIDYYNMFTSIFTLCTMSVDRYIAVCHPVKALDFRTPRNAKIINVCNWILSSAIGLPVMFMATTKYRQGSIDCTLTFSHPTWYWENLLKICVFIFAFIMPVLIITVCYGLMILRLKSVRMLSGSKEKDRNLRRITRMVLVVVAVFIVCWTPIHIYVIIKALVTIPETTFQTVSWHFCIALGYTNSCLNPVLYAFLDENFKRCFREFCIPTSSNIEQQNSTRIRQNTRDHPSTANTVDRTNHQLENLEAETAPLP
# Target sequence (P41143 whole entry, looked up): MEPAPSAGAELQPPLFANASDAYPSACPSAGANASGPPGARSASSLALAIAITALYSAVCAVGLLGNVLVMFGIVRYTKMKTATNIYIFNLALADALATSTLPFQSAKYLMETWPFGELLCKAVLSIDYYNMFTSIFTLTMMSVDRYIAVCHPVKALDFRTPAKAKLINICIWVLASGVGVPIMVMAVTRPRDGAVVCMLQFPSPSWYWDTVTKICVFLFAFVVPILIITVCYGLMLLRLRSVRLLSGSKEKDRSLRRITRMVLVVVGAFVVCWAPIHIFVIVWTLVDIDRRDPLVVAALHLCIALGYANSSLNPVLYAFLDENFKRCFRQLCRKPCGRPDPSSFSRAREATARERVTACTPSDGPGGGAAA
# PvdQ inh: P. aeruginosa PvdQ acylase inhibition; purified PvdQ acylase, fluorescence plate reader; inhibition, % at 10 µM; 0.063% of 340,000 active; in the data active means inhibition above about 30%, passing the limit was not always enough;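 further: 0% = vehicle neutral wells and 100% = reference inhibitor wells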
# HTR5A ag ctr: HTR5A agonism, opioid heterodimer counter-screen | 0.61% of 340,000 active | activation, % at 9.3 µM | AID 504692 | HTR5A agonist assay, luminescence, cell-based | P47898; in the data active means activation mostly above about 9.5%, no sharp cut-off; inactive means mostly below about 7.6%;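 further: 0% = cells with vehicle only and 100% = reference agonist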
# MOR-DOR inv ag: mu-delta opioid heterodimer inverse agonism; 0.21% of 340,000 active; inhibition, % at 9.3 µM; cell-based MOR-DOR heterodimer luminescence; in the data active means inhibition above about 22%, passing the limit was not always enough;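 further: 0% = cells with DMSO and 100% = wells without cells with DMSO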
# HTR5A inv ctr: HTR5A inverse agonism, opioid heterodimer counter-screen. P47898. HTR5A cell line, luminescence. inhibition, % at 9.3 µM. 0.083% of 340,000 active; in the data active means inhibition mostly above about 23%, no sharp cut-off; inactive means mostly below about 18%;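 further: 0% = cells with DMSO and 100% = no-cell wells with DMSO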
# OPRM1-D1 inv cf: OPRM1-OPRD1 heterodimer inverse agonism, confirmation; inhibition, % at 9.3 µM; shares compounds with MOR-DOR inv ag; 20% of 580 active; cells expressing OPRM1/OPRD1 heterodimer, luminescence; in the data active means inhibition above about 32%;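 further: 0% = cells with DMSO and 100% = wells lacking cells with DMSO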
# HTR5A inv ctr2: counter-screen for OPRM1-OPRD1 inverse agonists: human HTR5A inverse agonism; 580 tested, under 10 active; inhibition, % at 9.3 µM; shares compounds with MOR-DOR inv ag; AID 504914; HTR5A-expressing cells, luminescence; call rule not given here;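 further: 0% = cells with DMSO and 100% = no-cell wells with DMSO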
# Active calls of the source: *; / = no result shown.
SMILES,CR mimetic SO,MOR-DOR ag,PvdQ inh,HTR5A ag ctr,MOR-DOR inv ag,HTR5A inv ctr,OPRM1-D1 inv cf,HTR5A inv ctr2
COc1cccc(-n2nc(C#N)c(Cl)cc2=O)c1,/,-5.0,-14.3,-5.2,28.5*,13.7,-1.7,17.5
CC(C(=O)OCC(=O)c1cccc([N+](=O)[O-])c1)N1C(=O)C2C3CCC(C3)C2C1=O (stereo unspecified),95.2,-7.5,-6.4,-4.0,53.9*,10.8,16.6,6.3
O=C1Nc2ccccc2C1=O,77.2,-9.9,0.7,-2.3,54.5*,-4.0,33.0*,11.4
CN(C)c1ccc(NC(=O)CCN2CCN(c3ccccn3)CC2)cc1,93.6,-2.1,4.8,-5.8,12.2,22.6,/,/
CC1(C)CC(=O)C(C2(O)C(=O)Nc3ccccc32)CO1 (stereo unspecified),99.9,-11.3,-10.6,-8.1,55.4*,22.2*,-110.3,-63.1
O=C(O)c1cc(S(=O)(=O)N2CCCCC2)ccc1N1CCCC1,112.8,-2.5,-9.5,2.9,9.8,-7.8,/,/
CCOC(=O)C(=O)NNc1ccc(C)cc1,110.0,-6.0,-15.0,0.6,31.1*,-2.1,-1.3,19.4
COc1ccc(NC(=O)C2Cc3cc(S(=O)(=O)N4CCCCC4)ccc3N2C(C)=O)cc1Cl (stereo unspecified),93.6,-1.6,-7.9,0.3,9.0,1.5,/,/
CCOC(=O)C1(CCCc2ccccc2)CCN(C2CCN(C(C)=O)CC2)CC1,96.5,-2.0,-3.1,1.9,10.4,-13.4,/,/
CC(C)c1ccc(C2(C)NC(=O)N(CC(=O)NCC3COc4ccccc4O3)C2=O)cc1 (stereo unspecified),102.0,0.6,-14.2,1.2,-2.6,-3.0,/,/
CCN(CC)C(=O)c1[nH]cnc1C(=O)N[C@@H](Cc1ccccc1)C(=O)OC(C)(C)C,113.2,-1.8,-4.1,3.6,10.4,-9.8,/,/
CC(=O)c1ccc(CCCc2ccc(C(C)=O)cc2)cc1,/,0.5,1.4,1.2,-2.3,-4.9,/,/
CCC(C)NC(=O)CCn1c(-c2ccccc2)cc(C(C)=O)c1C (stereo unspecified),117.2,-3.0,4.5,6.7,15.2,2.0,/,/
CC(=O)Nc1ccc(Br)cc1C(=O)C(=O)O,104.5,-6.5,2.8,-5.3,36.1*,11.4,-13.4,-36.7
CCn1c2ccccc2c2cc(/C=N/O)ccc21,83.3,0.5,0.1,-2.0,-2.6,4.9,/,/
Oc1[nH]c2ccccc2c1/C=N/N1CCCCC1,93.0,-6.2,-0.9,-3.3,37.4*,8.9,26.8,-14.7
C=CCn1c(CCn2c3ccccc3c3ccccc32)n[nH]c1=S,105.8,-2.1,-5.1,1.6,9.4,24.5,/,/
O=[N+]([O-])c1cccc(/C=N/NS(=O)(=O)c2ccccc2)c1,95.7,-7.5,-3.2,-0.5,38.4*,-10.9,21.0,0.1
CCOc1ccc(NC(=O)c2cnccn2)cc1,98.9,-0.8,0.3,4.4,3.5,11.8,/,/
NNC(=O)c1nc(Cl)c(Cl)c(N)c1Cl,99.3,-0.7,0.7,-4.9,4.0,14.1,/,/
O=C(COc1ccccc1Br)Nc1ccc(S(=O)(=O)N2CCCC2)cc1,128.7,0.9,-7.4,-9.1,-3.8,22.4,/,/
Cc1cc(C)c(S(=O)(=O)/N=C2\C=C(Nc3ccc(C(=O)O)cc3)C(=O)c3ccccc32)c(C)c1,105.1,9.5,3.2,0.7,-53.0,-1.8,/,/
O=C(OCC(=O)c1ccc(Cl)cc1Cl)c1cnccn1,99.8,-5.4,-4.1,-4.0,40.5*,10.6,18.1,1.1
O=C1Nc2ccccc2C1=Nc1ccc(F)cc1,90.5,-10.7,-6.6,-2.8,59.2*,10.9,23.5,4.2
Cc1ccc(C(=O)COC(=O)CNC(=O)Cc2ccccc2)cc1[N+](=O)[O-],92.3,-13.8,-17.4,-6.0,57.3*,29.2,-46.3,-24.5
SMILES,CR mimetic SO,MOR-DOR ag,PvdQ inh,HTR5A ag ctr,MOR-DOR inv ag,HTR5A inv ctr,OPRM1-D1 inv cf,HTR5A inv ctr2
COc1ccc(-c2cc(C(F)(F)F)nc(S(=O)(=O)CCCC(=O)Nc3cccnc3Cl)n2)cc1OC,/,-0.1,-13.8,-5.2,0.6,13.2,/,/
C=CCSc1ncc(-c2ccccc2)cn1,96.2,2.5,0.3,-0.1,-13.1,6.5,/,/
CC(=O)C1=C(c2ccccc2)N(C(C)=O)n2c(C)nnc2S1,124.3,-17.0,-4.4,-1.9,86.3*,4.9,16.4,12.5
COc1ccc(OC)c(S(=O)(=O)Nc2ccc(F)cc2)c1,102.9,-2.9,-2.3,-6.1,16.2,1.2,/,/
Cc1ccc2c(c1)/C(=N/N1C(=O)c3ccccc3C1=O)C(=O)N2,100.1,-5.0,-8.1,-2.2,28.1*,7.4,4.6,13.7
O=C(CNc1ccc(F)cc1)c1ccccc1,108.0,-5.7,-5.0,-5.5,37.0*,13.7,-8.9,5.8
COc1ccc(-n2ncc3c(NC(C)C)ncnc32)cc1,85.2,-1.1,-1.0,-2.2,6.0,-15.3,/,/
Cc1ccc(CNC(=O)C(c2ccccc2)c2ccccc2)cc1,102.6,0.3,0.2,8.9,-1.6,-15.8,/,/
CS(=O)(=O)c1ccc(-c2sc3cc4c(cc3c2C(=O)NN2CCOCC2)OCO4)cc1,132.0,-2.2,-18.3,1.4,12.3,8.7,/,/
O=C(Nc1ccc(Br)cc1)N1CCCCCCC1,98.6,-5.8,4.6,1.9,33.1*,6.3,-67.7,-18.4
N/C(=N\OC(=O)c1ccccc1Br)c1ccc([N+](=O)[O-])cc1,91.2,5.1,-15.6,-0.1,-24.3,0.4,/,/
Cc1ccc2c(c1)N(C(=O)CCC(=O)Nc1ccccc1Cl)CC(C)O2 (stereo unspecified),96.2,-2.2,-5.7,1.6,12.3,-18.8,/,/
Cc1ccc(C(=O)COC(=O)CNC(=O)c2ccc(Br)o2)cc1[N+](=O)[O-],118.9,-10.7,-12.5,-5.1,54.2*,23.3,-64.5,5.5
Cc1cc(C)cc(OCC(=O)NNC(=S)NC(=O)C2CC2)c1,112.8,-7.5,-3.0,-4.3,38.6*,9.0,-236.6,-13.8
Cc1ccc(Cl)c2c1NC(=O)C2(O)CC(=O)c1ccccc1O (stereo unspecified),94.9,-14.9,-5.7,-3.9,80.3*,27.4,75.5*,-9.5
Cc1ccc(C(=O)COC(=O)CCC(=O)Nc2cccc(Cl)c2)cc1[N+](=O)[O-],93.4,-12.4,-7.0,-7.0,51.6*,16.7,31.6*,6.6
Cn1nnc(NC(=S)NC(=O)c2cccc3ccccc23)n1,101.8,-7.7,0.9,-1.1,40.8*,4.7,9.3,3.4
O=C(CC1(O)C(=O)Nc2ccccc21)c1ccc(-n2cnnn2)cc1 (stereo unspecified),102.0,-8.8,-3.4,-4.4,40.1*,14.8,32.8*,-1.2

# High-throughput results as filed in PubChem.
